From PubChem BioAssay (EPA / NIEHS)
Results filed as inconclusive are left out. Activity calls are given as the source filed them. How the source made its calls, unless noted: active means hit-call score of the fitted dose curve at least 0.9, where 1 is the maximum; inactive means score below 0.9.

Key:
[1] = CCTE_Shafer_MEA_dev_firing_rate_mean: CCTE's Neural Network Formation Assay for Mean Firing Rate, Shafer Lab (AID 2284031)
Summary of the method: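 Primary rat cortical neurons on 48-well MEA plates, exposed from plating day 0 with dosing renewed on DIV 5 and 9. Mean well firing rate over active electrodes, recorded days 5, 7, 9, 12, summarised as trapezoidal AUC.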

[2] = CCTE_Shafer_MEA_dev_per_burst_spike_percent: CCTE's Neural Network Formation Assay for Percent of Spikes in a Burst, Shafer Lab (AID 2284032)
Summary of the method: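 Rat primary cortical neurons on 16-electrode MEA wells, dosed from plating day 0 for 12 days with renewal on DIV 5 and 9; spikes-in-bursts percentage averaged over bursting electrodes, collapsed as AUC across days 5, 7, 9, 12; loss direction versus DMSO.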

[3] = CCTE_Shafer_MEA_dev_active_electrodes_number: CCTE's Neural Network Formation Assay for Number of Active Electrodes, Shafer Lab (AID 2284040; active means hit-call score of the fitted dose curve at least 0.9, where 1 is the maximum)
Summary of the method: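 Primary rat cortical neurons on 16-electrode MEA wells, exposed from day 0 through day 12 with compound renewed at DIV 5 and 9 feeds. Active electrodes (mean firing ≥5 spikes/min) counted at DIV 5, 7, 9, 12; trapezoidal AUC across days, loss-of-signal versus DMSO.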

[4] = CCTE_Shafer_MEA_dev_burst_rate: CCTE's Neural Network Formation Assay for Burst Rate, Shafer Lab (AID 2284042)
Summary of the method: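 Primary rat cortical neurons on PEI-coated 48-well MEA plates (laminin added with cells at plating) (16 electrodes/well), exposed from plating to day 12, dosing renewed at DIV 5 and 9. Burst rate averaged over active electrodes, recorded DIV 5, 7, 9, 12, summarized as AUC; loss versus DMSO.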

[5] = CCTE_Shafer_MEA_dev_bursting_electrodes_number: CCTE's Neural Network Formation Assay for Number of Bursting Electrodes, Shafer Lab (AID 2284043; active means hit-call score of the fitted dose curve at least 0.9, where 1 is the maximum)
Summary of the method: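 Primary rat cortical neurons plated on 16-electrode MEA wells, exposed from day 0 with compound renewed at DIV 5 and 9. Electrodes bursting ≥1 burst per 2 min counted on days 5, 7, 9 and 12; trapezoidal AUC across days, fitted for loss versus DMSO.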

[6] = CCTE_Shafer_MEA_dev_per_burst_interspike_interval: CCTE's Neural Network Formation Assay for Burst Interspike Interval, Shafer Lab (AID 2284044);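 further: mean spike spacing inside bursts as AUC over recordings on days 5 7 9 12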
Summary of the method: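 Spontaneous activity of maturing rat cortical networks is recorded on DIV 5, 7, 9 and 12 under chronic compound exposure beginning at plating. Endpoint: burst interspike interval well-mean, collapsed into trapezoidal AUC and fitted in the negative direction relative to DMSO.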

[7] = CCTE_Shafer_MEA_dev_burst_duration_mean: CCTE's Neural Network Formation Assay for Mean Burst Duration, Shafer Lab (AID 2284045)
Summary of the method: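 Primary rat cortical neurons on 48-well 16-electrode MEA plates, exposed from day 0 with renewal at DIV 5 and 9; spontaneous activity recorded on days 5, 7, 9, 12. Well-mean burst duration across bursting electrodes, collapsed as trapezoidal AUC; DMSO baseline.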

[8] = CCTE_Shafer_MEA_dev_interburst_interval_mean: CCTE's Neural Network Formation Assay for Mean Interburst Interval, Shafer Lab (AID 2284046);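 further: well-mean interburst interval of bursting electrodes as AUC over four recording days; curve fitted for decrease in interburst interval relative to DMSO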
Summary of the method: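 Recordings on days 5, 7, 9 and 12 give well-mean interburst interval across actively bursting electrodes, summarized as area under the curve. Cultures: rat cortical neurons, continuous exposure from day 0, compound renewed at feeds; decrease analyzed versus DMSO.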

[9] = CCTE_Shafer_MEA_dev_inter_network_spike_interval_mean: CCTE's Neural Network Formation Assay for Mean Inter-network Spike Interval, Shafer Lab (AID 2284047)
Summary of the method: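 Primary rat cortical neurons on 16-electrode MEA wells, exposed from plating day 0 through DIV 12, compound renewed at DIV 5 and 9 media changes. Mean interval between network-spike peaks recorded DIV 5, 7, 9, 12; collapsed as trapezoidal AUC, fitted downward versus DMSO.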

[10] = CCTE_Shafer_MEA_dev_network_spike_number: CCTE's Neural Network Formation Assay for Number of Network Spikes, Shafer Lab (AID 2284048)
Summary of the method: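 Primary rat cortical neurons on PEI/laminin 48-well MEA plates, dosed from plating day 0 for 12 days, renewed at DIV 5 and 9. Network spike counts recorded DIV 5, 7, 9, 12, collapsed as trapezoidal AUC; DMSO baseline.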

[11] = CCTE_Shafer_MEA_dev_network_spike_peak: CCTE's Neural Network Formation Assay for Mean Number of Electrodes in Network Spike, Shafer Lab (AID 2284049)
Summary of the method: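 Network-spike peak electrode count from recordings on days 5, 7, 9 and 12 was combined as trapezoidal area under the curve. Rat cortical cultures were treated continuously from plating, with compound renewed at each feed (DIV 5, 9); fits versus DMSO.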

[12] = CCTE_Shafer_MEA_dev_spike_duration_mean: CCTE's Neural Network Formation Assay for Mean Spike Duration, Shafer Lab (AID 2284051);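 further: mean network spike duration pooled as area under curve over DIV 5 to 12 recordings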
Summary of the method: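 Primary rat cortical neurons on 16-electrode MEA wells (PEI-coated, laminin in plating drop), exposed from plating through DIV 12 with compound renewed at DIV 5 and 9. Mean network-spike duration recorded DIV 5, 7, 9, 12; trapezoidal AUC across days, DMSO baseline.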

[13] = CCTE_Shafer_MEA_dev_per_network_spike_spike_number_mean: CCTE's Neural Network Formation Assay for Mean Number of Spikes in a Network Spike, Shafer Lab (AID 2284053)
Summary of the method: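 Primary rat cortical neurons on 48-well, 16-electrode MEA plates were exposed from plating to DIV 12, with dosing renewed on DIV 5 and 9. Spikes per network spike (0.05 s peak window) were recorded on DIV 5, 7, 9 and 12 and collapsed as trapezoidal AUC versus DMSO.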

[14] = CCTE_Shafer_MEA_dev_per_network_spike_spike_percent: CCTE's Neural Network Formation Assay for Percent of Spikes in a Network Spike, Shafer Lab (AID 2284054)
Summary of the method: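 Rat primary cortical neurons were grown on 48-well MEA plates (16 electrodes/well), exposed from plating day 0 through day 12, with treatment renewed on DIV 5 and 9. Percent of spikes within 0.05 s network-spike peaks was measured, summarised as AUC across days 5, 7, 9, 12.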

[15] = CCTE_Shafer_MEA_dev_LDH: CCTE's Lactate Dehydrogenase Assay for Cytotoxicity in the Neural Network Formation Assay, Shafer Lab (AID 2284068; active means hit-call score of the fitted dose curve at least 0.9, where 1 is the maximum;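 further: exposure for twelve days from plating with re-dosing on DIV 5 and 9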)
Summary of the method: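 Primary rat cortical neurons were plated on PEI/laminin MEA plates and exposed from day 0 for twelve days, with compound renewed at DIV 5 and 9. Cytotoxicity was determined by spectrophotometric LDH assay relative to DMSO.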

[16] = CCTE_Shafer_MEA_dev_AB: CCTE's Alamar Blue Assay for Cytotoxicity in the Neural Network Formation Assay, Shafer Lab (AID 2284083; active means hit-call score of the fitted dose curve at least 0.9, where 1 is the maximum;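 further: twelve days of exposure from plating with re-dosing on DIV 5 and 9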)
Summary of the method: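 Primary rat cortical neurons on PEI-coated 48-well MEA plates, 1.5 x 10^5 cells/well in laminin drop; compound exposure from day 0 of plating for twelve days, renewed at medium changes on DIV 5 and 9. Viability read as resazurin reduction by fluorescence, relative to DMSO.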

[17] = CCTE_Shafer_MEA_dev_mutual_information_norm: CCTE's Neural Network Formation Assay for Mutual Information Normalization, Shafer Lab (AID 2284091)
Summary of the method: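 Primary rat cortical neurons on PEI-coated 48-well MEA plates, 1.5 x 10^5 cells/well, exposed from day 0 through day 12 with re-dosing at DIV 5 and 9. Mutual information between electrodes recorded days 5, 7, 9, 12; trapezoidal AUC, loss-of-signal fit versus DMSO.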

[18] = UKN2_HCS_IMR90_neural_migration: University of Konstanz (UKN) Leist Lab Neural Crest Cell Migration Assay in human induced IMR90 Pluripotent Stem Cells (UKN2) (AID 2284204); settings: actives raise or lower the signal
Summary of the method: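 iPSC-derived IMR90 neural crest cells seeded around stoppers on PLO/laminin/fibronectin; migration started in N2-S medium with EGF/FGF, compounds added after 24 h for 24 h. Migration into cell-free area imaged after calcein-AM/Hoechst staining; bidirectional fit versus DMSO.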

[19] = IUF_NPC1b_proliferation_BrdU_72hr: Leibniz Research Institute for Environmental Medicine (IUF) 72-hour Neural Progenitor Cell Bromodeoxyuridine (BrdU) Proliferation Assay (NPC1b) (AID 2284207)
Summary of the method: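 BrdU luminescence ELISA quantified DNA synthesis over the last 16 h of a 72 h exposure, fitted against DMSO. Primary hNPC spheres from gestational week 16-19 cortex grown with EGF/FGF at 37C, pH 7.2-7.6.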

[20] = IUF_NPC1a_proliferation_area_72hr: Leibniz Research Institute for Environmental Medicine (IUF) 72-hour Neural Progenitor Cell Proliferation Area Assay (NPC1a) (AID 2284208)
Summary of the method: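 Measured in 3D suspension: each well held one primary hNPC sphere grown with EGF and FGF at pH 7.2-7.6. Compound stayed on for 72 h, then area was imaged; spheres lacking growth factors defined reduced proliferation.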

[21] = IUF_NPC1_viability_72hr: Viability Assessment at 72 hours in the Leibniz Research Institute for Environmental Medicine (IUF) Neural Progenitor Cell Proliferation Assay (NPC1) (AID 2284209)
Summary of the method: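 Single spheres (0.25-0.35 mm) of human fetal cortex-derived neural progenitor cells were grown in proliferation medium with EGF and FGF at 37C and 5% CO2. They were exposed for 72 h without renewal, and viability was read by alamar blue resorufin fluorescence.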

Measured: AC50

CCc1ccccc1
active: [15] 0.299 µM | [16] 0.476 µM | [19] 12.7 µM
inactive: all other assays above
